Bioassay records from PubChem BioAssay.
Rows were chosen to be rich in hits. Some 3.9% of all compounds tested hit in one or more screens of this group.
Bead autofluor: flagged as autofluorescent in microsphere protease counterscreen; compound autofluorescence counterscreen, microsphere flow cytometry; active compounds read high; fluorescence intensity (test concentration not listed); hit rate 3.1% among 360,000; in the data active = fluorescence intensity above about 16000; inconclusive = no clear call, values can overlap the other calls
DUSP3 inh: VHR1 phosphatase inhibitors, primary screen, biochemical, absorbance, uHTS; Dual specificity protein phosphatase 3 (Homo sapiens), P51452; recombinant VHR phosphatase, pNPP absorbance; inhibition, % at 13.3 µM; hit rate 0.52% among 290,000; in the data active = inhibition above about 50%
Target sequence (P51452 whole entry, looked up): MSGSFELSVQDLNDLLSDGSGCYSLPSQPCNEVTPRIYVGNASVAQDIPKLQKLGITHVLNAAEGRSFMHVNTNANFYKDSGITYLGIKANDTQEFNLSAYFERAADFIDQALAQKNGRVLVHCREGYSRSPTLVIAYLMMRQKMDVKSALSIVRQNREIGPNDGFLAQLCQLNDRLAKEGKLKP
3CLpro inhibitor: SARS-CoV 3CLpro protease inhibitors, primary screen, biochemical, quenched FRET; Replicase polyprotein 1ab (Severe acute respiratory syndrome coronavirus), P0C6X7; recombinant SARS-CoV 3CLpro, quenched FRET peptide cleavage; inhibition, % at 6 µM; hit rate 0.14% among 290,000; AID 1706, 2009; in the data active = inhibition above about 12%
BoNT F protease: BoNT/F light chain protease inhibitors, primary screen, biochemical, flow cytometry, MLPCN library; Botulinum neurotoxin type F light chain protease (Clostridium botulinum); Multiplex microsphere protease cleavage assay; inhibition, % at 10 µM; hit rate 0.22% among 360,000; AID 588497, 2011; in the data active = inhibition above about 35%, passing the limit was not always enough; inconclusive = no clear call, values can overlap the other calls
Anthrax LF prot: Bacillus anthracis LF protease inhibitors, primary screen, biochemical, multiplex microsphere, MLPCN library; inhibition, % at 10 µM; Lethal factor (Bacillus anthracis), P15917; multiplex microsphere protease cleavage assay; AID 588501, 2011; hit rate 0.12% among 360,000
BoNT-A LC inh2: BoNT/A light chain protease inhibitors, primary screen, biochemical, flow cytometry, MLPCN library; Botulinum neurotoxin type A light chain protease (Clostridium botulinum A str. ATCC 3502); multiplex microsphere protease substrate cleavage; inhibition, % at 10 µM; hit rate 0.17% among 360,000; AID 588499, 2011
A number is an active result; i = inactive; ? = inconclusive; nt = not tested or not shown. Cut-off read from the data, not from the text of the source, unless noted: active = inhibition above about 30%; inconclusive = no clear call, values can overlap the other calls; inactive = below that.

SMILES	Bead autofluor	DUSP3 inh	3CLpro inhibitor	BoNT F protease	Anthrax LF prot	BoNT-A LC inh2
CCc1ccc(N2C(=O)c3sc4nnc(C)c(=O)n4c3C2=O)cc1	20580	i	i	i	i	i
O=c1c(O)c(-c2cccs2)oc2ccc(Cl)cc12	i	i	i	i	32	35
Cc1cccc(OCCC(=O)NCC(c2ccccc2)N(C)C)c1 (configuration not stated)	25146	i	i	i	i	i
CCOC(=O)N1CCN(C(=O)CN(Cc2ccc(Cl)cc2)S(=O)(=O)c2ccc(C)cc2)CC1	24719	i	i	i	i	i
Cc1cccc(CSc2nnnn2-c2ccccc2)c1	i	i	i	i	i	i
COCCCn1c(SCC(=O)NCc2ccco2)nc2sc3c(c2c1=O)CCC3	19443	i	i	i	i	i
Cc1ccc(-c2nnn(Cc3nc4ccccc4s3)n2)cc1	21007	i	i	i	i	i
COc1ccc(C(=O)Nc2ccnn2C2CCN(C3CCC3)CC2)cc1	i	52.5	i	i	i	i
NC1=Nc2ccccc2Oc2ccccc21	16347	i	i	i	i	?
Cc1cccc(Nc2nc(N3CCOCC3)nc(N3CCOCC3)n2)c1	i	i	i	i	i	i
COc1ccccc1C(=O)N1CCN(S(=O)(=O)c2ccccc2)CC1	i	57	i	i	i	i
COC(=O)c1cccc(C(=O)N2CCCC(Nc3ccc(C)c(C)c3)C2)c1 (configuration not stated)	i	i	i	i	i	i
COc1ccc(-c2noc(CCC(=O)N3CCN(c4ccc(C(F)(F)F)cc4)CC3)n2)cc1	i	nt	nt	i	i	i
CCCCCC1CCC(C(=O)NCCN2CCOCC2)CC1 (configuration not stated)	i	i	i	i	i	i
CC(C)On1c(SCC(=O)N(C)C)nc2ccccc2c1=O	nt	i	i	nt	nt	nt
Cc1ccc(OCCN(C)C(=O)C2CCC(=O)N(CCCN3CCOCC3)C2)cc1 (configuration not stated)	i	i	i	i	i	i
S=c1[nH]nc(-c2cccnc2)n1C1CCCCC1	i	i	i	i	i	i
Brc1cccc(Cn2c(-c3cncs3)nc3ccccc32)c1	22203	i	i	i	i	?
Cc1nc(/C(N)=N/OC(=O)Cc2ccccc2)no1	i	i	i	i	i	i
COc1ccc(OC)c(NC(=O)Cc2nn(C)c(=O)c3ccccc23)c1	i	i	i	i	i	i
Cc1ccc2cc(CN(CC3CCCO3)C(=O)C(C)C)c(=O)[nH]c2c1 (configuration not stated)	23042	i	i	i	i	i
COc1ccc2cc(C(=O)N3CCc4ccccc43)[nH]c2c1	i	53	i	i	i	i
COC(=O)C(O)(c1ccc(NC(=S)NC(=O)c2ccccc2)cc1)C(F)(F)F (configuration not stated)	16903	i	i	i	i	i
CCOC(=O)c1c2c3c(cccc3n(C)c1=O)C(=O)c1ccccc1-2	i	i	i	40.3	i	i
Cc1cc(C)n(-c2nc(SCCN(C)C)c3c4c(sc3n2)CCCC4)n1	17751	i	i	i	i	i
SMILES	Bead autofluor	DUSP3 inh	3CLpro inhibitor	BoNT F protease	Anthrax LF prot	BoNT-A LC inh2
CCCCC(CC)CNC(=O)c1ncn[nH]1 (configuration not stated)	i	i	i	i	i	i
COCCNC(=O)CN1CCC(NC(=O)Nc2ccccc2)CC1	?	i	i	i	i	?
Cc1nn2c(C)c(C(=O)Nc3ccccc3)cnc2c1C#N	i	51	i	i	i	i
C[C@H]1CN([C@@H](C)CO)C(=O)CCCn2cc(nn2)CO[C@@H]1CN(C)C(=O)Nc1ccc2c(c1)OCO2	i	nt	nt	i	i	i
Cc1cc(Cl)ccc1OCC(=O)N1C(C)CCCC1C (configuration not stated)	24242	i	i	i	i	i
COc1ccc(Cl)c2sc(N(CCN(C)C)C(=O)C3=COCCO3)nc12	?	nt	nt	i	i	i
Cc1ccc(S(=O)(=O)NC(C)C(=O)NC(C)c2cccs2)cc1 (configuration not stated)	i	i	i	i	i	i
CN(C(=O)C1CCCN(c2ncnc3c2nc2n3CCCCC2)C1)c1cccc(Cl)c1 (configuration not stated)	i	52	i	i	i	i
CCOc1ccc(S(=O)(=O)N2CCN(c3ccccn3)CC2)cc1	i	56	i	i	i	i
COc1cccc(-c2cc(C(F)(F)F)nc(-n3cc(C)cn3)n2)c1	i	i	i	i	i	i
CC1=CCC(/C=N\Nc2nnc3c(n2)[nH]c2ccccc23)CC1 (configuration not stated)	nt	i	i	nt	nt	nt
Cc1ccc2c(c1)c1c(n2C)C(C(N)=O)CCC1 (configuration not stated)	22355	i	i	i	i	i
Cc1ccc(-n2c(SCC(=O)N3CCCc4ccccc43)nnc2-c2cccnc2)c(C)c1	26671	i	i	i	i	i
Cc1oc(-c2ccccc2F)nc1CS(=O)(=O)CC(=O)NCCCN1CCN(C)CC1	i	i	i	i	i	i
CCOC(=O)c1cc(N)cc([N+](=O)[O-])c1	i	i	i	i	i	i
CNC(=S)N1N=C(c2ccc(C)cc2)CC1c1ccc(Br)cc1 (configuration not stated)	23443	i	i	i	i	i
CCOC(=O)/C(=N/Nc1ccc(C)cc1)S(=O)(=O)c1ccc(Cl)cc1	i	i	i	i	i	i
COc1ccc(-c2csc(NC(=O)c3cccc(S(=O)(=O)N4CCN(C)CC4)c3)n2)cc1	i	i	i	i	i	i
COc1ccccc1-c1cc(C(=O)Nc2c(C)n(C)n(-c3ccccc3)c2=O)no1	16484	i	i	i	i	?
CS(=O)(=O)N(CC(=O)Nc1cccc(Cl)c1Cl)c1ccccc1	i	i	i	i	i	i
CC1Cc2ccccc2N1CC(=O)NC(=O)NCc1ccco1 (configuration not stated)	17928	i	i	i	i	i
CCCc1cc(=O)[nH]c(SCc2ccccc2Cl)n1	20635	i	i	i	i	i
CCN(CC)C(=O)CSc1nnc(-c2ccncc2)n1N	16267	i	i	i	i	i
CC(C)C(=O)Nc1ccc(NC(=S)NC(=O)c2cc3ccccc3o2)cc1	i	i	i	i	i	i
CC(=O)/C(=N\Nc1ccc(C)cc1)Sc1nncn1C	i	i	i	i	i	i
